HUVEC tox TNFa – toxic to HUVEC cells under TNF alpha stimulation | HUVEC TNFalpha-stimulated, Hoechst cell count, imaging | cell count reduction, % at 2 µM | 93,000 tested, 0.17% active;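 active = cell count reduction exceeding the screen mean by over 5 SD, scaled to untreated wells per plate, cut at about 78% in these data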;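 note: cells counted after 24 h of TNF alpha exposure following the 1 h pretreatment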
E-sel TNF inh – blocks E-selectin expression induced by TNF alpha | HUVEC TNFa-induced E-selectin immunofluorescence, high content | inhibition, % at 2 µM | 120,000 tested, 0.71% active;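 active = inhibition above the batch mean plus 3 SD, and confirmed as a hit on visual image review, cut at about 43% in these data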;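 note: 0% = TNF-stimulated DMSO wells and 100% = unstimulated control wells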
cytoskel mod – cytoskeleton assembly modification; HUVEC TNFa F-actin phalloidin imaging, high content; inhibition, % at 2 µM; 91,000 tested, 0.18% active; AID 836;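 active = inhibition above the batch mean plus 3 SD and confirmed as a hit by visual image inspection, cut at about 30% in these data, passing the limit was not always enough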
VCAM1 TNFa inh – reduces TNF alpha induced VCAM1 expression in HUVEC; HUVEC TNFa-induced VCAM-1 immunofluorescence, high-content imaging; inhibition, % at 2 µM; 95,000 tested, 0.48% active;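 active = inhibition above the batch mean plus 3 SD, with images confirmed as a hit by eye, cut at about 37% in these data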;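 note: 0% = TNF-stimulated DMSO wells and 100% = unstimulated control wells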
* = called active by the depositor. An excerpt weighted towards active compounds, which were near 1% of everything screened.

For CSc1ccc(S(=O)(=O)N(CC(=O)NN=C2CCN(C)CC2)c2ccc(C)cc2)cc1 the results were E-sel TNF inh 0.5.
For CNC(=S)N/N=C(\C)c1ccc(N2CCOCC2)cc1 the results were E-sel TNF inh 3.0.
Cc1cc(C)c(/C=N/NC(N)=O)c(C)c1/C=N/NC(N)=O was read as HUVEC tox TNFa 43.6, E-sel TNF inh -29.0, cytoskel mod -104.1 and VCAM1 TNFa inh 69.2*.
`CCOC(=O)C1C(=O)CC(C)(O)C(C(=O)OCC)C1c1ccccc1` (stereo unspecified) gave HUVEC tox TNFa -5.9, E-sel TNF inh 59.1*, cytoskel mod 19.1 and VCAM1 TNFa inh -20.2.
`CCN(CC)CCOCCOc1cc(C)c(Cl)c(C)c1` gave HUVEC tox TNFa 3.5, E-sel TNF inh 8.3, cytoskel mod -13.1 and VCAM1 TNFa inh 15.9.
`COc1cc(/C=C2\SC(=S)N(CC(=O)Nc3ccc(O)cc3)C2=O)cc(OC)c1OC` gave E-sel TNF inh 73.8*.
For O=C(OCn1ncc(Cl)c(Cl)c1=O)c1ccccc1Cl the results were HUVEC tox TNFa 19.5, E-sel TNF inh 99.9*, cytoskel mod -21.1 and VCAM1 TNFa inh 17.3.
`O=C(Cn1ncc(Cl)c(Cl)c1=O)c1ccc(Cl)cc1` gave HUVEC tox TNFa 15.8, E-sel TNF inh 28.2, cytoskel mod -0.8 and VCAM1 TNFa inh 16.0.
`CCn1cnc2scc(-c3ccccc3)c2c1=O` gave HUVEC tox TNFa -10.1, E-sel TNF inh -21.1, cytoskel mod -7.2 and VCAM1 TNFa inh -8.7.
`CCC(C)(C)NC(=O)CN(C(=O)c1snc(C(N)=O)c1N)c1ccc(OC)c(OC)c1` gave HUVEC tox TNFa -10.9, E-sel TNF inh 76.2*, cytoskel mod 1.9 and VCAM1 TNFa inh -9.7.
For CCOC(=O)c1ccc(-n2ccnc2)c(NC(=O)c2ccc(Cl)cc2)c1 the results were E-sel TNF inh 62.2*.
CCCCC(=O)NC(=S)Nc1ccccc1C(=O)Nc1ccccc1 was read as HUVEC tox TNFa 89.9*, cytoskel mod -88.0 and VCAM1 TNFa inh 93.4*.
For COc1cccc(=O)c2c(C)oc(C)c12 the results were HUVEC tox TNFa -0.4, E-sel TNF inh 6.6, cytoskel mod -2.9 and VCAM1 TNFa inh 10.6.
For CCOC(=O)c1nnn(-c2ccc(OC)cc2)c1N the results were HUVEC tox TNFa 8.0, E-sel TNF inh -5.9, cytoskel mod 5.6 and VCAM1 TNFa inh 9.2.
For COc1ccc(C(=O)C(CO)Oc2ccccc2OC)cc1OC (stereo unspecified) the results were HUVEC tox TNFa -29.0, E-sel TNF inh 73.4*, cytoskel mod 2.9 and VCAM1 TNFa inh 5.3.
Fc1ccc(C2=CC(c3ccco3)n3ncnc3N2)cc1 (stereo unspecified) was read as E-sel TNF inh 4.3.
For COc1ccc(NC(=S)Nc2ccccc2)cn1 the results were E-sel TNF inh -11.0.
`OCCCc1nc2n(n1)C(c1cccs1)C=C(c1ccc(Br)cc1)N2` (stereo unspecified) gave HUVEC tox TNFa -7.9, E-sel TNF inh -4.6, cytoskel mod -3.9 and VCAM1 TNFa inh -16.3.
O=c1cc(CO)oc(C(Nc2ccccn2)c2ccccc2F)c1O (stereo unspecified) was read as HUVEC tox TNFa -19.0, E-sel TNF inh 68.0*, cytoskel mod -1.3 and VCAM1 TNFa inh -2.7.
Screening CCOC(=O)C1CCCN(c2ncnc3c2cnn3-c2ccc(OC)cc2)C1 (stereo unspecified) returned HUVEC tox TNFa -38.9, cytoskel mod -19.1 and VCAM1 TNFa inh -19.1.
`COc1ccccc1-c1nnc2n1N=C(c1ccc(O)c(O)c1)CS2` gave HUVEC tox TNFa 55.9, E-sel TNF inh 28.8, cytoskel mod 1.9 and VCAM1 TNFa inh 95.5*.
`Oc1ccc(/C=C/c2ccc3ccccc3n2)cc1` gave E-sel TNF inh -11.2.
COC(=O)c1cc2sccc2n1CC(=O)N1CCCc2ccccc21 was read as HUVEC tox TNFa -11.1, cytoskel mod 3.0 and VCAM1 TNFa inh 12.3.
O=C(COc1ccc(Br)cc1)Nc1ccncc1 was read as HUVEC tox TNFa 0.8, E-sel TNF inh -39.0, cytoskel mod -20.4 and VCAM1 TNFa inh 3.3.
For CCC(=O)Nc1nnc(-c2ccccn2)o1 the results were E-sel TNF inh 68.0*.
COc1cccc(-n2c(SC3CCOC3=O)nc3ccccc3c2=O)c1 (stereo unspecified) was read as HUVEC tox TNFa -16.4, E-sel TNF inh 95.7*, cytoskel mod 2.9 and VCAM1 TNFa inh -0.5.
`COc1ccc(Cn2nnnc2C(c2cccs2)N2CCSCC2)cc1` (stereo unspecified) gave HUVEC tox TNFa 88.2*, cytoskel mod -103.0 and VCAM1 TNFa inh 86.6*.
`O=C(NC1CC1)c1ccc(S(=O)(=O)NCC2CCCCC2)cc1` gave HUVEC tox TNFa 52.6, E-sel TNF inh -4.8, cytoskel mod 54.9* and VCAM1 TNFa inh 50.7*.
For CCOC(=O)c1ccc(NC(=S)NCC(O)c2ccccc2)cc1 (stereo unspecified) the results were E-sel TNF inh 73.1*, cytoskel mod 18.4 and VCAM1 TNFa inh -45.8.
For CCC(C)NS(=O)(=O)c1ccc(OCC(=O)NCc2ccco2)cc1 (stereo unspecified) the results were HUVEC tox TNFa -0.9, E-sel TNF inh 14.1, cytoskel mod -8.0 and VCAM1 TNFa inh 0.9.
For CN1C(=O)/C(=C/c2ccccc2Cl)Sc2ccc(C(=O)NCc3cccnc3)cc21 the results were E-sel TNF inh -6.0.
For COc1ccc(C2=Nn3c(nnc3-c3ccncc3)SC2)cc1OC the results were HUVEC tox TNFa -14.7, E-sel TNF inh -7.8, cytoskel mod 9.1 and VCAM1 TNFa inh 3.4.
Screening CC(=O)Nc1ccc(Br)cc1C(=O)C(=O)O returned E-sel TNF inh 4.7.
For COc1ccc(CS(=O)(=O)/C(Cl)=C(/Cl)C(=O)Nc2ccc(OC)nc2)cc1 the results were HUVEC tox TNFa 13.7, E-sel TNF inh 94.9*, cytoskel mod 5.3 and VCAM1 TNFa inh 41.8*.
Cn1cc(/C=N/n2cnc3scc(-c4ccc(Cl)cc4)c3c2=O)c2ccccc21 was read as HUVEC tox TNFa 65.2, cytoskel mod -205.4 and VCAM1 TNFa inh 75.1*.
For CCc1cc(OCCOCCN(C)C)ccc1Cl the results were E-sel TNF inh 92.3*.
For COc1ccc(-n2c(C)c3c(OC)cccc(=O)c3c2C)cc1 the results were HUVEC tox TNFa -3.1, E-sel TNF inh 56.3*, cytoskel mod 8.2 and VCAM1 TNFa inh -6.5.
For Cc1ccc(Cl)cc1NC1=C/C(=N\S(=O)(=O)c2cccs2)c2ccccc2C1=O the results were HUVEC tox TNFa 27.7, E-sel TNF inh 28.9, cytoskel mod 8.9 and VCAM1 TNFa inh 90.6*.
`N#Cc1cccc(-n2c(-c3ccccc3)nnc2-c2ccccc2)c1C#N` gave HUVEC tox TNFa -10.1, E-sel TNF inh 100.0*, cytoskel mod -2.9 and VCAM1 TNFa inh -1.3.
O=C(NNc1nc2ccccc2s1)Nc1ccccc1 was read as E-sel TNF inh 62.3*.
`Cc1c(NC(=O)c2c(N)n(-c3ccccc3)c3nc4ccccc4nc23)c(=O)n(-c2ccccc2)n1C` gave E-sel TNF inh 76.5*.
`O=C(CSc1nnc(-c2cccs2)n1-c1ccccc1)N1CCOCC1` gave HUVEC tox TNFa -9.6, E-sel TNF inh -9.0, cytoskel mod 11.9 and VCAM1 TNFa inh 4.0.
`CC(C)OCCCNC(=O)c1cccs1` gave HUVEC tox TNFa -0.4, E-sel TNF inh -6.9, cytoskel mod 10.9 and VCAM1 TNFa inh 18.4.

Compound activity: PubChem, Columbia University Molecular Screening Center
